PubChem BioAssay AID803 (The Scripps Research Institute Molecular Screening Center, 2007)
Screen size: about 140,000 compounds; about 680 (0.49%) were called active. Cut-off read from the data, not from the text of the source: active = activation above about 5% (passing the limit was not always enough); inactive = the rest. Many of the other results were omitted from the sample, so actives are more common in it than they were.

The compounds below were run against Galanin receptor type 2 (Homo sapiens) (UniProt O43603) (assay: human galanin receptor 2 activators – cell-based, primary screen (AID 803;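 note: 0% = vehicle buffer wells and 100% = reference agonist at full effect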)). Details: GALR2-expressing cells, agonist activation read-out; at 5.6 µM; stronger effect = higher value.
Chain of Galanin receptor type 2 (Homo sapiens) (O43603 whole entry, looked up): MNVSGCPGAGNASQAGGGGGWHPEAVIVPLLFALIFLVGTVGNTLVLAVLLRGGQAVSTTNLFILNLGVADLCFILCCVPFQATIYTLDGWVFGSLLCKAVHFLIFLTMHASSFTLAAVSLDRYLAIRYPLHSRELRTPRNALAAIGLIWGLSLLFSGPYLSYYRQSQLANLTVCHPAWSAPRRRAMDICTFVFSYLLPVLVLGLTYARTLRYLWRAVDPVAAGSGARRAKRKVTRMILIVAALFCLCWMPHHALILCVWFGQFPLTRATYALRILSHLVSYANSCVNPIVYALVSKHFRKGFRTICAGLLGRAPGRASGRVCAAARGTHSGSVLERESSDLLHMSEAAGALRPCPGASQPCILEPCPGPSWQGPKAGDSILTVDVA

activation, inactive:
Cc1cnc(NC(=O)CSc2nnc(-c3ccc(Cl)cc3Cl)n2N)s1 -1.9%, OC(COCc1ccco1)CN1CCN(c2ccccc2)CC1 (configuration not stated) -1.72%, CN(C(=O)CSc1nnc(-c2n[nH]c3ccccc23)o1)c1ccccc1 0.05%, Cc1sc2nc(COC(=O)C(NC(=O)c3ccc(Cl)cc3Cl)C(C)C)[nH]c(=O)c2c1C (configuration not stated) -1.47%, Fc1ccc(N2N=C(c3cccs3)CC2c2ccco2)c(F)c1 (configuration not stated) 10.4%, O=S(=O)(Nc1ccccn1)c1ccc(Oc2ccccc2)cc1 -1.45%, CC1(C)CC(=O)C=C(NCCCN2CCCC2=O)C1 -3.74%, COc1ccc(-c2cc3ccc(OCc4nn[nH]n4)cc3oc2=O)cc1 0.01%, CNC(=S)NNC(=O)c1sccc1OCc1ccccc1 -1.56%, N#Cc1c(NC(=O)c2ccc(N3CCOCC3)c([N+](=O)[O-])c2)sc2c1CCCC2 -1.06%, O=C(Cn1nnc(-c2ccccc2)n1)N/N=C/c1ccc(-c2ccc(Cl)cc2)o1 -0.89%, COCCNC(=S)N/N=C/c1c(C)[nH]c2ccccc12 -0.61%, Cn1c(=O)c2c(nc(N3CCCCCC3)n2CC(=O)c2ccc(Br)cc2)n(C)c1=O -0.03%, CCC(C)NC(=O)c1c(N)n(/N=C/c2cccs2)c2nc3ccccc3nc12 (configuration not stated) -0.44%, O=C(Nc1cccc(NC(=O)N2CCN(c3ccccc3)CC2)c1)N1CCN(c2ccccc2)CC1 -2.65%, COc1cc(/C=N/n2c(C)n[nH]c2=S)ccc1OCc1ccccc1 1.11%, CN(C)S(=O)(=O)c1cccc(NC(=S)N/N=C/C(=O)c2ccccc2)c1 0.25%, CCCCOc1ccc(C(=O)NCc2ccco2)cc1 -1.35%, COc1ccc2nc(Nc3nc4ccc(NC(C)=O)cc4s3)sc2c1 2.62%, Cc1ccc(NC(=S)NCCN2CCOCC2)cc1 -2.96%, CC(Oc1ccccc1)C(=O)Nc1oc(-c2ccco2)c(-c2ccco2)c1C#N (configuration not stated) -0.85%, Cc1cc(C(=O)N/N=C/c2ccc(O)c([N+](=O)[O-])c2)c(C)n1-c1ccc(F)cc1 1.21%, COCCCNC(=S)NC(=O)c1ccc([N+](=O)[O-])cc1 -2.33%, O=C(CN1C2=NCCN2c2ccccc21)c1cccs1 0.13%, Cc1ccc(-c2cc(N)on2)cc1 -1.6%, CCOc1ccc2nc(NC(=O)c3cc([N+](=O)[O-])ccc3N3CCOCC3)sc2c1 -0.53%, O=C(Nc1ccc(S(=O)(=O)N2CCc3ccccc3C2)cc1)c1ccccc1 -2.86%, NCCCC[C@@H]1NC(=O)[C@H](CCC(=O)O)NC(=O)c2cc([N+](=O)[O-])cc(I)c2NCC[C@@H](C(N)=O)NC1=O -0.98%, O=C(Oc1ccccc1Cl)c1ccc(N2CCOCC2)c([N+](=O)[O-])c1 -1.48%, Cc1cc(-c2cccs2)nc(-n2cccc2)n1 -2.57%, CCC1C(=O)c2ccccc2N(C)C1=O (configuration not stated) -2.42%, Cc1cccn2c(=O)c3cc(C(=O)N4COCC4(C)C)n(C)c3nc12 0.31%, O=C(Nc1cccc(Cl)c1)Nc1ccccc1NS(=O)(=O)c1cccs1 -0.87%, C=CCn1c(P(C)(=O)O)nc2ccccc21 -0.16%, CC1Cc2ccccc2N1C(=O)CSc1nnc(-c2ccc(S(=O)(=O)N3CCCC3)cc2)n1C (configuration not stated) -1.17%, COc1cccc(N2CCN(C(=O)Nc3ccc4c(c3)NC(=O)CO4)CC2)c1 -2.77%, COc1ccc(C(=O)n2nc(-c3ccc(C)cc3)nc2N)cc1OC -1.18%, O=C(Cc1cccs1)Nc1nnc(SCc2ccc(F)cc2)s1 1.11%, Cc1cc[n+](-c2[nH]c(=O)sc2/C=N/NC(=O)c2ccccc2[O-])cc1C 1.06%, CCC(c1nnnn1C1CCCC1)N(Cc1cccs1)Cc1cc2cccc(C)c2[nH]c1=O (configuration not stated) -1.09%, O=C(O)CCC(=O)N(Cc1cccs1)Cc1cccs1 0.14%, COc1cc(/C=N\NC(=O)c2nonc2N)c(OC)cc1Br -0.75%, CC(Sc1cccc[n+]1[O-])C(=O)Nc1cccc(S(=O)(=O)N2CCOCC2)c1 (configuration not stated) -0.5%, Cn1ncc2c(NNC(=O)Cc3cccc4ccccc34)ncnc21 0.28%, OC(COCC1COc2ccccc2O1)CN1CCN(c2ccc(F)cc2)CC1 (configuration not stated) -0.37%, CCNS(=O)(=O)c1ccc(NC(=O)c2cncc(Br)c2)cc1 -1.39%, CCOC(=O)Cn1c(SC)nc2sc3c(c2c1=O)CC(C)(C)OC3 -1.18%, O=C(CSc1ncnc2scc(-c3ccccc3)c12)NCc1ccc2c(c1)OCO2 -1.28%, COc1ccc(C2=NN(C(=O)c3cccnc3)C(c3ccccc3)C2)cc1 (configuration not stated) -0.17%, CCCn1nc(NS(=O)(=O)c2ccccc2)c2cc3cc(C)ccc3nc21 -2.05%, O=C(CCc1ccc(S(=O)(=O)N2CCOCC2)cc1)NN=C1CCCCCCC1 -0.53%

activation, active:
O=C1N/C(=C/c2cccn2-c2ccccc2)C(=O)N1c1cccc(Cl)c1 6.96%, CC/C(C)=N/Nc1nc2sc3c(c2c(=O)[nH]1)CC(C)(C)OC3 25.2%, COC(=O)C1=CN(C)C=C(C(=O)OC)C1c1ccc(Cl)cc1Cl 7.44%, O=C(Nc1ccccc1)/C(=C/c1ccc([N+](=O)[O-])cc1)NC(=O)c1ccccc1 5.48%, O=C1COc2ccc(NC(=O)N3CCN(c4ccc(F)cc4)CC3)cc2N1 12.7%, COCCN(CCOC)S(=O)(=O)c1ccc(C(=O)Nc2nc3c(s2)CCc2ccccc2-3)cc1 12.8%, O=c1oc2cc(O)ccc2cc1-c1ccc(F)cc1 14.9%, Cc1csc(NC(=O)c2ccc(-c3ccc(Cl)cc3Cl)o2)n1 8.53%, Cn1c(=O)oc2cc(S(=O)(=O)N3CCC(C(=O)Nc4ccc(OC(F)(F)F)cc4)CC3)ccc21 9.92%, CCOc1ccccc1C1C(C(=O)OC)=CN(C)C=C1C(=O)OC 10.7%, CCN(CC)c1nc(-c2ccccc2)cc(C(F)(F)F)c1C#N 14.6%
